Screening data: PubChem, National Center for Advancing Translational Sciences (NCATS)
Sampled rows, rich in hits. Any-hit rate of the full collection: about 1.2%.
KCNH2 3.1 block: KCNH2 3.1 (human) potassium channel inhibition; U2OS KCNH2 3.1, thallium flux FluxOr; hits give low values; activity change, % (tested at about 1.8 µM); hit rate 0.95% among 340,000;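 active = maximum activity change below -70%; inconclusive = maximum activity change from -70% to -50%; inactive = maximum activity change above -50%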;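 also: thallium influx rate constant from kinetic fluorescence after stimulation buffer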
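Thallium flux read-out: FluxOr dye with Red40 quencher in HBSS/HEPES, 45 min at RT. Rate constants from kinetic reads were normalized to positive and negative DMSO controls. Cells: U2OS virally expressing the 3.1 isoform.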
TRPV1 agonist: human TRPV1 agonism; hit rate 0.19% among 320,000; activation, % at 8.33 µM; TRPV1-expressing cells, Fluo-8 calcium influx, agonist mode; Q8NER1; in the data active = activation above about 80%; inconclusive = between about 30% and that limit
Target sequence (Q8NER1 whole entry, looked up): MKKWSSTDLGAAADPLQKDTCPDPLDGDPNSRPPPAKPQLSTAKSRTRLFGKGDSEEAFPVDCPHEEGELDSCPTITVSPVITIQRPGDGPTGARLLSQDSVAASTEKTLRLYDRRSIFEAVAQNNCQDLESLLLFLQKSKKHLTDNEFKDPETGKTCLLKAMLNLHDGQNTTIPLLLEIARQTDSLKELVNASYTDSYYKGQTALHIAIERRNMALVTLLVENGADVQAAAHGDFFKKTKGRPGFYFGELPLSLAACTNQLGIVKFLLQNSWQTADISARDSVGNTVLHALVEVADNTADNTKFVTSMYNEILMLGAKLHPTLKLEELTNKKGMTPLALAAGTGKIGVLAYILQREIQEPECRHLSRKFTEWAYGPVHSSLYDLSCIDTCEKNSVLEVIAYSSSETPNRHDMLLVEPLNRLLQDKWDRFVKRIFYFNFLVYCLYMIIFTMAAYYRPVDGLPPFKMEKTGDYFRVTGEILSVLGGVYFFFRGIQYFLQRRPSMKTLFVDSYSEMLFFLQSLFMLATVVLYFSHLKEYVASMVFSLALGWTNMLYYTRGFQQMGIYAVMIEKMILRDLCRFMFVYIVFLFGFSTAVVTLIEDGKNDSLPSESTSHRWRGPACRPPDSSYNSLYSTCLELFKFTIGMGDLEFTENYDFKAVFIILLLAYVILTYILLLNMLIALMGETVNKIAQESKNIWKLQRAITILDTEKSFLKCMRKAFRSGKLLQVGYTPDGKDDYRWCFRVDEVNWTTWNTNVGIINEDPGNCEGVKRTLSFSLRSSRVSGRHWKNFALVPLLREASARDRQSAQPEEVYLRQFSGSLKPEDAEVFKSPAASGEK
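Cells expressing TRPV1 were dye-loaded with Fluo-8 and read kinetically: 10 s baseline, 3 min after compound (agonist portion), then 2 min after EC20 capsaicin (allosteric enhancer portion). Calcium-bound dye fluorescence at 480/520 nm.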
KCNH2 WT inh: blocks the wildtype human KCNH2 potassium channel; activity change, % at 1.84 µM; hit rate 0.37% among 340,000; Q12809; AID 720551; U2OS, BacMam KCNH2, thallium flux FluxOr; hits give low values;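 active = maximum activity change below -70%; inconclusive = maximum activity change between -70% and -50%; inactive = maximum activity change above -50%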
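U2OS cells transduced with wild-type KCNH2 virus are loaded with FluxOr dye for 45 min, and thallium flux is measured in kinetic reads before and after stimulation buffer. Rate constants are normalized to DMSO controls.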
TRPV1 PAM: potentiators of human vanilloid receptor 1 (TRPV1). potentiation, % at 8.33 µM. Q8NER1. hit rate 0.02% among 320,000. TRPV1-expressing cells, Fluo-8 calcium influx, capsaicin EC20 potentiation. AID 540277; in the data active = potentiation above about 80%; inconclusive = between about 30% and that limit
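Cells expressing TRPV1 were dye-loaded with Fluo-8 and read kinetically: 10 s baseline, 3 min after compound (agonist portion), then 2 min after EC20 capsaicin (allosteric enhancer portion). Calcium-bound dye fluorescence at 480/520 nm.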
Of the large screens only hits and unclear results are named; the others gave an inactive call.

O=C(CCc1cccc(Cl)c1)N1CCCC(Nc2ccccc2)C1 (stereo not drawn)	TRPV1 agonist 84
Cc1cccc(CCNS(=O)(=O)c2ccc(S(=O)(=O)N3CCCCC3)cc2)c1	none
O=C(Nc1ccc(S(=O)(=O)N2CCCC2)cc1)C1CC(=O)N(CCc2ccccc2)C1 (stereo not drawn)	none (no result: TRPV1 agonist, TRPV1 PAM)
CCN(CC)C(=O)C1=C(C)N(CCC2=CCCCC2)C(=O)C(CC(=O)NC(c2ccccc2)c2ccccc2)C1 (stereo not drawn)	KCNH2 WT inh -88 (no result: TRPV1 agonist, TRPV1 PAM)
O=[N+]([O-])c1ccc(CN2CC(N3CCN(CCO)CC3)CS2(=O)=O)cc1 (stereo not drawn)	none (no result: TRPV1 agonist, TRPV1 PAM)
CC(C)(C)OC(=O)C[C@H]1C/C=C\C[C@@H](CC(=O)NCCO)C(=O)N[C@H](C(C)(C)C)COC1=O	none (no result: TRPV1 agonist, TRPV1 PAM)
OC(COc1ccc(F)cc1)CN1CCN(CC(O)COc2ccc(F)cc2)CC1 (stereo not drawn)	KCNH2 3.1 block -74
CCN1CCN(CCNC(=O)c2ccc3c(c2)N(Cc2ccc(F)cc2)C(=O)/C(=C/c2ccccc2)S3)CC1	KCNH2 3.1 block -87.5
CC1CN(CC(O)COc2ccc(C#N)cc2)CCN1CC(O)COc1ccc(C#N)cc1 (stereo not drawn)	KCNH2 3.1 block -102, KCNH2 WT inh -118
Cc1ccc(C(=O)N2CCN3C(=O)c4ccccc4C23c2ccc(Cl)cc2)cc1 (stereo not drawn)	KCNH2 3.1 block -76
COc1ccc(-c2[nH]ncc2CN2CCC(O)(c3ccc(Cl)cc3)CC2)cc1	KCNH2 3.1 block -70.0
CC(Nc1cc(C)cc(C)c1)=[N+](C)CCNS(=O)(=O)c1ccc(Cl)cc1	KCNH2 3.1 block -94.6
O=C(N/N=C/c1ccccn1)c1ccc(NC(=O)c2cccc([N+](=O)[O-])c2)cc1	KCNH2 3.1 block -71
COc1ccc2nc(NC(=O)C3CCN(S(=O)(=O)c4cccs4)CC3)sc2c1	none
CCN1C(=O)[C@H]2[C@H]3CN=C(SCc4ccc(C)cc4)N3[C@@](C)(C(=O)OC)[C@H]2C1=O	none (no result: TRPV1 agonist, TRPV1 PAM)
CC1CCCN(C(=O)c2cccc(S(=O)(=O)N3CCCC3)c2)C1 (stereo not drawn)	none
Cc1ccccc1C(=O)NNC(=O)C(C)N1C(=O)c2ccccc2C1=O (stereo not drawn)	KCNH2 3.1 block -73
Fc1ccc(N2CCN(Cc3cn[nH]c3-c3ccccc3)CC2)cc1	KCNH2 3.1 block inconclusive (no result: TRPV1 agonist, TRPV1 PAM)
COc1ccc2cc(-c3ccccc3)c(=O)oc2c1	none
O=C(Cn1cc(COc2c(F)c(F)cc(F)c2F)nn1)c1ccc(O)cc1	none (no result: TRPV1 agonist, TRPV1 PAM)
CC1=C(C(=O)N2CCOCC2)C(c2cccc(C)c2)NC(=S)N1 (stereo not drawn)	none
O=C(CSc1nnnn1-c1ccc(Cl)cc1)NC1CCS(=O)(=O)C1 (stereo not drawn)	none (no result: TRPV1 agonist, TRPV1 PAM)
O=C1CCCCCN1Cc1nnc(SCc2nc3ccccc3s2)n1-c1ccccn1	KCNH2 3.1 block -80
COc1ccc(CCNC(=O)CC2(CC3=NS(=O)(=O)c4ccccc4N3)CCCC2)cc1OC	none
CCOC(=O)C1(Cc2cccc(OC)c2)CCN(Cc2ccc(OC)c(O)c2)CC1	KCNH2 3.1 block -77.1
CN(CCOc1ccc(Br)cc1)CC(O)COc1ccc(C#N)cc1 (stereo not drawn)	KCNH2 3.1 block -119.6, KCNH2 WT inh -113.0
CCn1c(/C=C/N(C(C)=O)c2ccccc2)[n+](CCCS(=O)(=O)[O-])c2cc(Cl)c(Cl)cc21	none
CN(C)c1ccc(/C=C/C(=O)c2cccnc2)cc1	TRPV1 agonist 85
O=C(NCCCCc1ccccc1)c1cccc(NC(=O)C2CC2)c1	none (no result: TRPV1 agonist, TRPV1 PAM)
Fc1ccc(Nc2c3c(nc4ccccc24)CCC3)cc1	KCNH2 3.1 block -91.0, TRPV1 agonist inconclusive
Cc1[nH]n(-c2ccc([N+](=O)[O-])cc2)c(=O)c1C=NCCN1CCN(C(=O)c2ccc(Br)cc2)CC1	KCNH2 3.1 block -84, KCNH2 WT inh -108
CC(C)(C)OC(=O)N1CCCC(C(=O)Nc2ccc(C(=O)NCCc3ccccc3)cc2)C1 (stereo not drawn)	none (no result: TRPV1 agonist, TRPV1 PAM)
CC(N=Cc1cc([N+](=O)[O-])ccc1O)c1ccccc1 (stereo not drawn)	KCNH2 WT inh -170
Cc1c(OC(C)C(=O)NCc2ccncc2)ccc2c3c(c(=O)oc12)CCCC3 (stereo not drawn)	KCNH2 3.1 block -78, TRPV1 agonist inconclusive
O=C(CSc1nc2ccccc2c(=O)n1Cc1ccco1)N1CCN(c2ccccc2)CC1	KCNH2 3.1 block -107, TRPV1 agonist inconclusive, KCNH2 WT inh -104
COCCN(C/C=C/c1ccccc1)C/C=C/c1ccccc1	KCNH2 3.1 block -79
Cc1ccc(C)c(OCCC(=O)N2CCN(S(=O)(=O)c3ccc([N+](=O)[O-])cc3)CC2)c1	KCNH2 3.1 block -139.3, TRPV1 agonist inconclusive
COc1ccccc1C(=O)Nc1ccnn1C1CCN(CC2CC=CCC2)CC1 (stereo not drawn)	KCNH2 3.1 block -80.2
CN(CC(=O)Nc1ccc(F)cc1)C(=O)COC(=O)c1cc(Br)c(Br)s1	none (no result: TRPV1 agonist, TRPV1 PAM)
Cc1ccc(S(=O)(=O)N2CCN(CC(=O)N/N=C\c3ccncc3)CC2)cc1	none
CN1CCN(C(=O)C2=C[C@H](c3ccc4c(c3)OCO4)C[C@H](OCCCCO)O2)CC1	KCNH2 3.1 block -90.7 (no result: TRPV1 agonist, TRPV1 PAM)
CCN(C[C@H]1N[C@@](CC)(C(=O)OC)[C@H]2C(=O)N(C)C(=O)[C@@H]12)S(=O)(=O)c1ccc(F)cc1	none (no result: TRPV1 agonist, TRPV1 PAM)
CC(C)=CCCC(C)=CCN1C(=O)CN(C)C1=O	none (no result: TRPV1 agonist, TRPV1 PAM)
COc1ccc(Br)cc1CN(C)CC(O)COc1ccc(Br)cc1 (stereo not drawn)	KCNH2 3.1 block -74.7
CCCCN1C(=O)C(CC(=O)NCc2cccc3ccccc23)CC(C(=O)N(C)C)=C1C (stereo not drawn)	KCNH2 3.1 block -91 (no result: TRPV1 agonist, TRPV1 PAM)
CC(C)(C)c1ccc(NC(=O)N2CCCN(c3ccc([N+](=O)[O-])cn3)CC2)cc1	TRPV1 agonist 92
NC(=O)C1C(=O)c2ccccc2C1(C[N+](=O)[O-])c1ccccc1 (stereo not drawn)	none (no result: TRPV1 agonist, TRPV1 PAM)
CCOC(=O)c1c(N)c2cc([N+](=O)[O-])ccc2n1C	KCNH2 3.1 block -96.8
CCOc1ccc(/C=N/n2c(SC)nnc(C(C)(C)C)c2=O)cc1	KCNH2 WT inh -80
CCN(CC)S(=O)(=O)c1ccc(N2CCOCC2)c(NS(=O)(=O)c2ccc(C)c(C)c2)c1	KCNH2 3.1 block -94
COc1ccc(C(=O)N2CCN(c3ccc(NC(=O)Cc4ccccc4)cc3)CC2)cc1	KCNH2 3.1 block -83.4
CCn1cc(C(=O)NCCCN(C)c2ccccc2)c(=O)c2cc(S(=O)(=O)N(C)C)ccc21	TRPV1 agonist inconclusive
COc1cc(C(=O)NC(CCSC)C(=O)Nc2ccc(N3CCOCC3)cc2)cc(OC)c1OC (stereo not drawn)	none (no result: TRPV1 agonist, TRPV1 PAM)
CN1CCN(c2ccccc2NC(=O)c2ccc(N3CCCC3)c([N+](=O)[O-])c2)CC1	none
COc1ccccc1C(=O)Nc1ccnn1C1CCN(CCCC2CCCC2)CC1	KCNH2 3.1 block -113.7, KCNH2 WT inh -142.5
Nc1nc2ccccc2n1CCOc1ccc(Br)cc1	KCNH2 3.1 block -91
O=C(c1ccc(NS(=O)(=O)c2ccc3[nH]c(=O)[nH]c3c2)cc1)N1CCN(c2ccccc2O)CC1	KCNH2 3.1 block -80
C[C@@H]1CN([C@@H](C)CO)C(=O)CCCn2nncc2CO[C@@H]1CN(C)C(=O)c1ccncc1	none (no result: TRPV1 agonist, TRPV1 PAM)
CO/N=C/c1ccc(N2CCN(C(=O)c3ccc(Cl)cc3Cl)CC2)c([N+](=O)[O-])c1	KCNH2 3.1 block -109
CS(=O)(=O)N1CCC(C(=O)Nc2ccc(Br)cc2F)CC1	KCNH2 3.1 block -92
